The values below come from PubChem BioAssay.

Test [1] can be described thus: compounds binding Alexa647 anti-His antibody – biochemical, small-molecule microarray, 635 nm fluorescence, artefact control for SMM control protein annotation, primary screen (AID 1128).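 Further: score merges feature fluorescence with signal-to-noise for each printed compound spot.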 The following applies: higher = more signal.
Test [2] deals with Human papillomavirus type 1a E7 protein (residues 1-88). The test is described as follows: HPV1a E7 small-molecule binders, primary screen, biochemical, small-molecule microarray, residues 1-88, 635 nm (AID 1129). The following applies: small-molecule microarray binding, fluorescence 635 nm; higher = more signal.
In test [3] the target is Focal adhesion kinase 1 (Homo sapiens) (UniProt Q05397). The test is described as follows: PTK2 protein binding on printed compound slides – biochemical, small-molecule microarray, 635/667 nm fluorescence, BSA, DTT, primary screen (AID 1130).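 Further: composite of spot emission at 667 nm and signal to noise over triplicate slides.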 The following applies: 635 nm fluorescence, higher = more signal.
Focal adhesion kinase 1 (Homo sapiens), sequence (Q05397 whole entry, looked up): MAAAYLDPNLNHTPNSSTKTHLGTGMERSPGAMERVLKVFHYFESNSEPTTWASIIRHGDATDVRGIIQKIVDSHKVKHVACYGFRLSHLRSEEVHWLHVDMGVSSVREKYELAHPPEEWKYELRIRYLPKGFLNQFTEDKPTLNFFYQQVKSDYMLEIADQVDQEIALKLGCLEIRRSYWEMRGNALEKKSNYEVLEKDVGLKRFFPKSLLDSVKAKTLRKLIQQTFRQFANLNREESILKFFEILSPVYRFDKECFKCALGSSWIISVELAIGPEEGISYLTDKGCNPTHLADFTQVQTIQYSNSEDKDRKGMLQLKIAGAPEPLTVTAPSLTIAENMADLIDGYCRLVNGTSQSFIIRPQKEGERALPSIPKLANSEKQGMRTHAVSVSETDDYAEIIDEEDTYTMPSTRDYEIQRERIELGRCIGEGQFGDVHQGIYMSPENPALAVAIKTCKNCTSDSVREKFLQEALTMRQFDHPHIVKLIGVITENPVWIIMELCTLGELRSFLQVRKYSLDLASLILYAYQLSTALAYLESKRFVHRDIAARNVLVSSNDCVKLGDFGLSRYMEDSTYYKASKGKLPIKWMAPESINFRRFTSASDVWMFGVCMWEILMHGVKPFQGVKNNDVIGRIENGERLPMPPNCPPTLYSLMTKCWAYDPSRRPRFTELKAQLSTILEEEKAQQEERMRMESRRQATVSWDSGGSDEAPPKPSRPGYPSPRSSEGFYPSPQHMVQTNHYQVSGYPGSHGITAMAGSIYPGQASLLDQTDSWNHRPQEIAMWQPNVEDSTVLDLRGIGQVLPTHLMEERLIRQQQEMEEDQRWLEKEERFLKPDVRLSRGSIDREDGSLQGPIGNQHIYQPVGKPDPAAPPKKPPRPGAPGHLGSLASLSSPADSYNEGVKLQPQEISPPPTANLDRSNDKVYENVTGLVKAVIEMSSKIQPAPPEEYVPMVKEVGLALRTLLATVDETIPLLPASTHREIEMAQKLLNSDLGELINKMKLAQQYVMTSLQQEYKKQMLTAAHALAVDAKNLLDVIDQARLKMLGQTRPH
For test [4], the system named is Fibrinogen (Alexa647-labelled). The test can be described thus: Alexa647-fibrinogen binding to printed small molecules – biochemical, small-molecule microarray, 635/667 nm fluorescence, artefact control for SMM control-protein annotation, profiling panel (AID 1131).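 Further: z-score merges 667 nm fluorescence with per-spot signal-to-noise over triplicate slides.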 The following applies: fibrinogen-A647 binding fluorescence, higher = more signal.
Test [5] has as its target Follistatin (Homo sapiens) (UniProt P19883). The test is described as follows: FST protein binding to printed compounds – biochemical, small-molecule microarray, 635/667 nm fluorescence, primary screen (AID 1132). The following applies: 635 nm fluorescence, higher = more signal.
The target in test [6] is Fibroblast growth factor 2 (Homo sapiens) (UniProt P09038). The test is described as follows: basic fibroblast growth factor binding to printed compounds – biochemical, small-molecule microarray, 635/667 nm fluorescence, primary screen (AID 1133). Conditions: FGF2, fluorescence 635/667, higher = more signal.
Fibroblast growth factor 2 (Homo sapiens), sequence (P09038 whole entry, looked up): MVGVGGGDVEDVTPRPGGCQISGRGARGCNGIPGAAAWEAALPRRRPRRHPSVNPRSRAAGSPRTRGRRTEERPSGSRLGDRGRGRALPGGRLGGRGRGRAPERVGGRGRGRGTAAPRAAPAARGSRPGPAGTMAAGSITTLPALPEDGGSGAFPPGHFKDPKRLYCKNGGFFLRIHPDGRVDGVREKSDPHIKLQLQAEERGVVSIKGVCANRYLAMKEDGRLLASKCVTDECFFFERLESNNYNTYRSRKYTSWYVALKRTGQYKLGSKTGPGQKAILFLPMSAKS
A short description of test [7]: JC-1 mitochondrial potential readout, lung cancer cells – cell-based, A549, JC-1 fluorescence, basal, 24 h, 100 nL, profiling panel (AID 1138).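 Further: A549 lung adenocarcinoma cells under basal conditions with no added stimulus; test concentration not given here.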 Conditions: higher = more signal.
Test [8] concerns Lefty1. The test can be described thus: Lefty1 protein binding to printed compounds – biochemical, small-molecule microarray, 635/667 nm fluorescence, primary screen (AID 1139). The following applies: fluorescence 635/667, higher = more signal.
Test [9] relates to wheat germ agglutinin (Triticum aestivum), Alexa647-labelled. The test is described as follows: Alexa647-WGA lectin binding to printed small molecules – biochemical, small-molecule microarray, 635/667 nm fluorescence, artefact control for SMM control-protein annotation, profiling panel (AID 1140).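 Further: score merges 667 nm feature emission with signal to noise over triplicate slides.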 The following applies: WGA-A647 binding, 635 nm fluorescence, higher = more signal.

The target in test [10] is Luciferin 4-monooxygenase (Photinus pyralis) (UniProt P08659). The test is described as follows: inhibition of purified Photinus pyralis luciferase – biochemical, luminescence, purified enzyme, 2006 set, primary screen (AID 1141).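 Further: cell-free assay with purified firefly luciferase at 100 ng per well in PBS; test concentration not given here.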 Conditions: purified firefly luciferase, SteadyGlo luminescence, 30 min; higher = more signal, called active from +8 up or from −8 down.
Luciferin 4-monooxygenase (Photinus pyralis), sequence (P08659 whole entry, looked up): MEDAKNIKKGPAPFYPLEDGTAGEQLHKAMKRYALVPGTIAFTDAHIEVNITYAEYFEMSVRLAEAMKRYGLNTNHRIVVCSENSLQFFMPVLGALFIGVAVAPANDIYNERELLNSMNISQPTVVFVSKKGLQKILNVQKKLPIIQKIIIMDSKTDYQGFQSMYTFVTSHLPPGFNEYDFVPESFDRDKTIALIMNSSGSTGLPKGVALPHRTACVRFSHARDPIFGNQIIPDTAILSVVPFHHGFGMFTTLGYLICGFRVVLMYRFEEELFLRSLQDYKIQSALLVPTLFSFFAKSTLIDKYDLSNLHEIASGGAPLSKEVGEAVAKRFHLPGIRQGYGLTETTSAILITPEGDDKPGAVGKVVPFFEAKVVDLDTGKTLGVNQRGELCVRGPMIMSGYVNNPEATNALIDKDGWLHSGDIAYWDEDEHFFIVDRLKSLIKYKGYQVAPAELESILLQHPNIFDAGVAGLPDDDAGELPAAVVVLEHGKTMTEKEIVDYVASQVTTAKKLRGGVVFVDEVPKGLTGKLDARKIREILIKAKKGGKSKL
Test [11] concerns Wnt5a (protein binding on small-molecule microarray). The test is described as follows: small molecules binding Wnt5a protein – biophysical, small-molecule microarray, 635/667 nm fluorescence, primary screen (AID 1142).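 Further: fluorescence read at 667 nm with signal to noise per printed feature.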 Conditions: 635 nm fluorescence, higher = more signal.
The nature of test [12]: ATP-based viability of Huh7 replicon cells – cell-based, CellTiter-Glo luminescence, basal, 48 h, cytotoxicity control for HCV replication inhibitor project, primary screen (AID 1143).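 Further: Huh7 hepatoma cells carrying a hepatitis C replication reporter with no stimulus; test concentration not given here.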 Conditions: higher = more signal, called active from +8 up or from −8 down. Background: In antiviral work, replicon cells carry a viral genome segment that copies itself.
A short description of test [13]: Pseudomonas biofilm growth suppression – PAO1 strain, BacTiter-Glo luminescence, LB-PBS, primary screen (AID 1144). The following applies: P. aeruginosa PAO1 biofilm, 12 h, higher = more signal.
A short description of test [14]: basal CRE-LacZ reporter activity in PC12 – cell-based, unstimulated, primary screen (AID 1145). The following applies: no forskolin, luminescence, 4.5 h, higher = more signal, called active from +8 up or from −8 down.
A short description of test [15]: forskolin-driven CRE-LacZ activity in PC12 – cell-based, CRE-LacZ reporter, forskolin-stimulated, primary screen (AID 1146).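 Further: PC12 cells with 6xCRE LacZ reporter stimulated by forskolin 10 µM; beta-galactosidase reporter signal reflecting CREB driven transcription.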 The following applies: luminescence, 4.5 h, higher = more signal, called active from +8 up or from −8 down.
The target of test [16] is Streptavidin (Streptomyces avidinii) (UniProt P22629). The test is described as follows: compounds binding control protein streptavidin – biophysical, small-molecule microarray, 635/667 nm fluorescence, artefact control for SMM compound annotation, primary screen (AID 1147).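 Further: signal reflects streptavidin binding to arrayed compounds as a control protein.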 Conditions: higher = more signal.
Streptavidin (Streptomyces avidinii), sequence (P22629 whole entry, looked up): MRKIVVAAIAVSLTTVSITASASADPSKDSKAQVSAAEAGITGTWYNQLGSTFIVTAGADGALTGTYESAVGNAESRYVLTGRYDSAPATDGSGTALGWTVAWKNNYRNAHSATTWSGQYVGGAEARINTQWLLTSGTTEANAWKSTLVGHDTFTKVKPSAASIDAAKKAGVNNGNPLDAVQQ
Test [17] is described as follows: probe aInhba binding on compound microarray – biochemical, small-molecule microarray, 635/667 nm fluorescence, primary screen (AID 1148).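 Further: score merges 667nm spot fluorescence with signal-to-noise for antibody binding to printed compounds.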 The following applies: higher = more signal.
Test [18] deals with Torsin-1A (Homo sapiens) (UniProt O14656). The test can be described thus: TOR1A wild-type binding on microarray – cell lysate, small-molecule microarray, lysate, 635/667 nm, primary screen (AID 1149). Conditions: COS7 hTOR1A-WT lysate, 635 nm fluorescence, higher = more signal.
Torsin-1A (Homo sapiens), sequence (O14656 whole entry, looked up): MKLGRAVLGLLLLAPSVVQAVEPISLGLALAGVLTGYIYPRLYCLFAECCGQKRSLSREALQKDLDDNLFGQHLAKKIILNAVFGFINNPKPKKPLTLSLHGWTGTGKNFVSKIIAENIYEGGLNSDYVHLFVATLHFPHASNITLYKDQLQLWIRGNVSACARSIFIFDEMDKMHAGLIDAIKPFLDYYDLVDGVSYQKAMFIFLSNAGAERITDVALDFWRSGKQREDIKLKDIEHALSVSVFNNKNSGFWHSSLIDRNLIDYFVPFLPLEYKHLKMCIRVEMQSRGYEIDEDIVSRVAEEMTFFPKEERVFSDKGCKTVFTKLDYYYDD
The target is the same in test [19]. The test can be described thus: torsin A mutant lysate binding on microarrays – cell lysate, small-molecule microarray, COS7 lysate, 635/667 nm fluorescence, primary screen (AID 1150).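 Further: score pools 667 nm emission and signal to noise measuring lysate protein binding.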 Conditions: COS7 hTOR1A mutant lysate, 635 nm fluorescence, higher = more signal.
The subject of test [20] is Sonic hedgehog protein (Shh). The test can be described thus: Sonic hedgehog microarray binding compounds – biochemical, small-molecule microarray, 635/667 nm fluorescence, primary screen (AID 1151).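 Further: Shh protein binding to compounds spotted on small-molecule microarray slides; score combines spot fluorescence intensity with signal-to-noise across triplicate slides.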 The following applies: 635 nm fluorescence, higher = more signal.

Activity calls are given as the source filed them. Unless noted, how the calls were made is not given here.

Follistatin (Homo sapiens), sequence (P19883 whole entry, looked up): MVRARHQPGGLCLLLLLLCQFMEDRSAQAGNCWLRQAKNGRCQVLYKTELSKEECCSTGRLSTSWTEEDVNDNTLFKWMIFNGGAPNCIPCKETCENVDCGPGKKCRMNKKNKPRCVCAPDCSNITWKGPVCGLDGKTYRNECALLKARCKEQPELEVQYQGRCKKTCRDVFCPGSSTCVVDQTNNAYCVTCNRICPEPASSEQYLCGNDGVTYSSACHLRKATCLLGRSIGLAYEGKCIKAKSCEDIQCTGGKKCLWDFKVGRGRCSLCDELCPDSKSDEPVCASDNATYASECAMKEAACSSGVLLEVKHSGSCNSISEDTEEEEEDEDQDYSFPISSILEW

Take `O=C(CS)NCCCCCCNC(=O)[C@@H]1C[C@@H]2C(=O)N3CCC[C@H]3C(=O)N2[C@@H]1c1ccc(O)cc1`: the composite z-score in [1] was 3.73; in test [2], 1.21; in test [3] it was 0.887; in [4], -0.627; in test [5] it was 1.16; in test [6] it was 1.13. In addition, the composite z-score was -0.686 in [8]; -0.462 in test [9]; 0.133 in [11]; -0.974 in test [16]; -0.129 in test [17]; 0.971 in test [18]. Also, the composite z-score in test [19] stood at 1.1; in [20] it was 0.881. Moreover, the z-score in [7] is -1.13; in test [10], -0.315 (inactive); in test [12] it was 0.589 (inactive); in test [13] it was 0.178 (inactive); in test [14], -0.39 (inactive); in [15], -0.972 (inactive).
Turning to `COCCOC(=O)N1C(=O)[C@@]2(c3cc(C#CCNC(N)=O)ccc31)[C@H](c1ccc(O)cc1)N1[C@H](c3ccccc3)[C@H](c3ccccc3)OC(=O)[C@H]1[C@@H]2C(=O)NC[C@H](O)c1ccccc1`, the composite z-score in [1] is -0.49; in test [2], 0.802; in test [3], -0.133; in test [4] it was 0.793; in test [5], 1.34; in test [6] it was 1.19. Besides, the composite z-score in [8] is 1.13; in [9], 0.69; in test [11], 0.545; in [16], -0.0027; in [17] it was 0.415; in test [18], 0.76. Moreover, the composite z-score in test [19] turned out to be 0.353; in [20], 1.75. Moreover, the z-score in test [7] is -1.05; in test [10], 0.0103 (inactive); in [12], 0.123 (inactive); in test [13], 0.00448 (inactive); in test [14] it was -0.606 (inactive); in test [15], -0.197 (inactive).
Turning to `C=CC[C@@H](OC(=O)Nc1ccc(OC)cc1)c1ccc(O)c2ccccc12`, the composite z-score in [1] was 0.235; in [2], 1.17; in [3] it was 2; in [4], 0.656; in test [5], 1.39; in test [6], 1.94. Besides, the composite z-score came to 1.35 in [8]; 0.542 in [9]; 0.42 in [11]; 0.737 in test [16]; 0.241 in test [17]; 1.31 in test [18]. Further, the composite z-score in [19] stood at 0.625; in [20] it was 2.03. The z-score was -1.3 in test [7]; -6.72 (inactive) in [10]; -4.89 (inactive) in test [12]; -1.39 (inactive) in test [13]; 1.01 (inactive) in [14]; 4.3 (inactive) in [15].
For `CC(C)(C)OC(=O)CC[C@]1(C(=O)N2CCCCC2)N=C(c2ccc(OCCCO)cc2)O[C@H]1c1ccccc1N=[N+]=[N-]`, the composite z-score amounted to 2.92 in test [1]; 1.26 in test [2]; 1.91 in [3]; 0.753 in test [4]; 0.771 in test [5]; 1.6 in test [6]. Besides, the composite z-score in [8] was found to be 0.513; in [9] it was 0.971; in test [11], 0.556; in [16], 1.87; in test [17] it was 0.813; in test [18], 0.569. Moreover, the composite z-score in test [19] is 2.11; in test [20] it was 0.837. Besides, the z-score was 2.83 in test [7]; -12.8 (active) in test [10]; -2.48 (inactive) in test [12]; 0.043 (inactive) in test [13]; 1.43 (inactive) in test [14]; -1.57 (inactive) in test [15].
For `CC(C)(C)OC(=O)CC[C@@]1(C(=O)NCCN2CCOCC2)N=C(c2ccc(OCCCO)cc2)O[C@@H]1c1ccccc1`, the composite z-score in test [1] is 1.37; in test [2] it was 1.19; in test [3], 0.111; in [4], 1.01; in test [5] it was 1.28; in test [6], 0.695. The composite z-score stood at 0.499 in [8]; 1.22 in [9]; 0.739 in test [11]; 1.12 in [16]; 0.248 in test [17]; 0.388 in test [18]. The results for the composite z-score in test [19] and in test [20] were -0.522 and 0.306, respectively. The z-score in [7] is 1.59; in test [10] it was -1.66 (inactive); in test [12] it was 0.256 (inactive); in test [13] it was 0.174 (inactive); in [14], -1.33 (inactive); in test [15], -0.998 (inactive).
